# Hits are enriched below; roughly 11% of the tested compounds scored in any of these assays.
# G9a block: inhibitors of human histone lysine methyltransferase G9a. G9a H3K9 monomethylation, AlphaScreen, 2 h. Potency, µM (series often up to 102 µM), usual class: inhibitors. actives 8.8% (n = 350,000). AID 504332; also: nearly all actives have a fitted effect of over 75% in size
# Target sequence (Q96KQ7 913-1193 limits assumed): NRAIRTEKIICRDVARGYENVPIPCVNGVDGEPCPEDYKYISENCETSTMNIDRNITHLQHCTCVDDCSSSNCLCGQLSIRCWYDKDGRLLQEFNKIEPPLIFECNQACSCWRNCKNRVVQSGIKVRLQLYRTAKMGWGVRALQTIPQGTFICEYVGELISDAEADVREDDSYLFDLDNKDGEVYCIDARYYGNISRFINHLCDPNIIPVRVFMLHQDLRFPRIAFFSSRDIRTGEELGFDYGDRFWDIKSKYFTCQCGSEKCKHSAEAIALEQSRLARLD
#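 Methyltransferase reactions run at room temperature for 2 h (20 nM enzyme, 500 nM biotin-H3K9 peptide, 20 uM SAM) after a 15 min compound preincubation; product detected by AlphaScreen beads and anti-H3K9me1 antibody.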
# HP1b chromo inh: inhibitors of HP1-beta chromodomain binding to methylated histone tails. AID 540317. Potency, µM (doses to about 114 µM), hits mostly inhibitors. actives 0.56% (n = 390,000). AlphaScreen HP1-beta / biotin-H3K9me3 peptide binding; also: nearly all actives have a fitted effect of over 70% in size
# Target sequence (P83916 whole entry, looked up): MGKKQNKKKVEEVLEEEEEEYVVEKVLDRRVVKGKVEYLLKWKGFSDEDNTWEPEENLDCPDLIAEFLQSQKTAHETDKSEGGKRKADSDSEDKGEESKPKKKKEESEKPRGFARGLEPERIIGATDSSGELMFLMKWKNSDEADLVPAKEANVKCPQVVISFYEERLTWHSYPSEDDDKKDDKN
#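 AlphaScreen: HP1-beta (50 nM) preformed 30 min with biotin-H3(1-18)K9me3 peptide (50 nM) in PBS pH 7.4, 0.01% Tween-20. Compound added for 30 min at RT, then streptavidin donor/nickel chelate acceptor beads (10 ug/mL) for 30 min.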
# BAZ2B block: inhibitors of human BAZ2B bromodomain; actives 4.4% (n = 360,000); AlphaScreen BAZ2B-H3K14Ac peptide displacement; Q9UIF8; Potency, µM (series often up to 114 µM), most hits filed as inhibitors; AID 504333; also: nearly all actives have a fitted effect of over 60% in size
#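 Compounds, titrated to a top concentration of 110 uM, were incubated 30 min at room temperature with preformed BAZ2B/acetyl-K14 H3 peptide complex (50 nM each). Proximity signal was measured by AlphaScreen after 20 min with beads.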
# JMJD2A Tudor inh: JMJD2A Tudor domain (human) inhibition; Potency, µM (titrated, usually from 114 µM), most hits filed as inhibitors; AlphaScreen JMJD2A-Tudor / H3K4me3 peptide binding; actives 4.4% (n = 390,000); O75164; also: nearly all actives have a fitted effect of over 50% in size
# L3MBTL1 block: inhibitors of human L3MBTL1; Q9Y468; AlphaScreen L3MBTL1–H3K9me1 peptide binding; Potency, µM (highest dose often 57.1 µM), actives largely listed as inhibitors; actives 0.66% (n = 230,000); AID 485360; also: nearly all actives have a fitted effect of over 60% in size
#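 Displacement of a biotinylated histone H3(1-15) peptide monomethylated at Lys9 (75 nM) from L3MBTL1 (50 nM) was measured by AlphaScreen after a 30 min room-temperature compound incubation; cefsulodin titration served as intraplate control.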
# Numbers stand for hits; 0 = inactive; ? = inconclusive; - = not tested or not shown; ! = not active in a repeat; [ ] = remark or other dose. Calls follow the shape of the dose curve; as a rule, active = well fitted inhibition curve with a large enough effect; inconclusive = small, poorly fitted or top-dose-only effect; inactive = no such curve, though single readings can be large or run the other way.
SMILES,G9a block,HP1b chromo inh,BAZ2B block,JMJD2A Tudor inh,L3MBTL1 block
O=C(Cn1cnc2onc(-c3ccc(F)cc3)c2c1=O)N1CCN(c2ccc(F)cc2)CC1,0,0,0,0,-
C/C(=C(/CCO)SS/C(CCO)=C(\C)N(C=O)Cc1cnc(C)nc1N)N(C=O)Cc1cnc(C)nc1N,0[12.7 µM],-,-,-,-
COc1ccc(C2=CC(c3ccc(F)cc3)n3ncc(C(=O)Nc4ccc(C)cc4)c3N2)cc1 (stereo not given),0,0,0,?,-
Cc1ccc(S(=O)(=O)NCc2cn3c(C)csc3n2)cc1,?,0,0,0,-
Cc1ccc(C)c(Nc2nc3c(S(=O)(=O)c4ccc(C(C)C)cc4)nnn3c3ccsc23)c1,0,0,79µM,0,-
COc1cccc(-c2sc3ccc(OC)cc3c2-c2ccc(OCCN3CCOCC3)cc2)c1,-,0,-,?,0
CN1CCN(CCC(=O)Nc2ccccc2)CC1,-,0,0,0,0
CCCC(=O)N(c1ccc2oc3c(c2c1)CCCC3)S(=O)(=O)c1cc(C)ccc1C,0,0,0,0,-
CC(=O)NCc1ccc(S(=O)(=O)N/N=C/c2ccccc2)cc1,3.2µM,0,0,0,0
CCOC(=O)c1c(-c2ccc(C)cc2)csc1NC(=O)c1cc(=O)c2cc(C)ccc2o1,?,?,?,56.2µM,-
COc1ccc2c(c1)Cc1sc(NC(=O)c3ccc(Cl)cc3)nc1-2,0,0,0,0,-
CCn1c(C)c(C)c2cc(C(=O)NC3CCCCCC3)ccc21,0,0,35µM,?,-
Cc1cc(C)nc(SCNC(=O)c2ccc(Cl)cc2)n1,50µM,0,0,?,-
c1n[nH]c(NC2=NCCC2)n1,0,0,14µM,45µM,?
COc1ccc(CN2CCc3c([nH]c4ccccc34)C2)c(OC)c1C,32µM,?,45µM,1.3µM,0
Cc1ccc(-n2c(SCC(=O)NCC3CCCO3)nnc2-c2ccoc2C)cc1 (stereo not given),?,0,0,0,0
O=C(CSc1nnc(-c2ccco2)o1)c1ccccc1,0,0,0,0,?
CC(C)CCNC(=O)c1cccc(-n2cnc3cccnc32)c1,0,0,0,0,-
Oc1ccccc1C=NCCN=Cc1ccccc1O,0,0,0,0[11.4 µM],0
O=C(COc1ncnc2ccccc12)N1CCN(c2ccccc2)CC1,50µM,0,0,0,-
COc1cc(CNCCN2CCOCC2)ccc1OCc1c(Cl)cccc1Cl,?,-,0,-,0
CC(=O)N[C@@H]1C(O[C@H]2O[C@H](C(=O)O)C(O)[C@H](O)[C@H]2O)[C@H](O)[C@@H](CO)O[C@H]1O[C@@H]1C(C(=O)O)O[C@@H](O[C@H]2[C@H](O)[C@@H](CO)OC(O)[C@@H]2NC(C)=O)[C@H](O)[C@H]1O (stereo not given in full),0[12.7 µM],-,-,-,-
CCOc1ccc2[nH]c(=O)c(CN(CCN3CCCC3)C(=S)Nc3ccccc3OCC)cc2c1,0,0,0,0,0
O=C(O)c1cccc(N/N=C/c2cn(-c3ccccc3)nc2-c2cccs2)c1,35.5µM,0,?,?,0
CC1=C(C(=O)OCc2ccccc2)C(c2ccccc2Cl)NC(=O)N1CCCC(=O)O (stereo not given),0,0,0,0,0
SMILES,G9a block,HP1b chromo inh,BAZ2B block,JMJD2A Tudor inh,L3MBTL1 block
CC(=O)N1CC(C)Oc2ccc(S(=O)(=O)NC(CC(=O)O)c3ccccc3C)cc21 (stereo not given),50.1µM,0,0,0,-
CCn1c(SCC(=O)Nc2ccc(N(C)C)cc2)nnc1-c1cccc(C)c1,7.1µM,0,?,?,0
COc1cc2c3c(n(C)c(=O)c2cc1OC)-c1cc2c(cc1C3=O)OCO2,-,0,-,0,-
CC(C)Oc1ccc(-c2cc(=O)[nH]c(=O)[nH]2)cc1,0,0,0,0,0
COc1ccc(S(=O)(=O)N(C(=O)c2ccco2)c2cc3sc(=O)oc3c3ccccc23)cc1,1.4µM,?,?,?,0
Cc1ccc(S(=O)(=O)c2nc(-c3ccco3)oc2SCc2ccccc2Cl)cc1,0,0,0,0,-
COc1ccc(Br)cc1CNC(=O)C1CCCN(S(C)(=O)=O)C1 (stereo not given),0[12.7 µM],0,0,0,0
COc1ccc(S(=O)(=O)N(CC(=O)NCc2ccncc2)c2ccc(C)cc2)cc1OC,0,0,0,0,-
Cc1cc2nc3c(=O)[nH]c(=O)[nH]c3nc2c([N+](=O)[O-])c1N,31.6µM,?,50.1µM,44.7µM,?
CCC(C)NC(=O)CCc1nc2ccccc2n1-c1ccccc1 (stereo not given),0,0,0,0,0
Cc1ccc(C(=O)NC(=S)Nc2c(C)ccc3nsnc23)cc1,11µM,0,0,0,0
O=C(NNc1ncnc2ccccc12)c1cccc(Cl)c1,79µM,0,79µM,0,-
CN(C(=O)COc1ccccc1)c1nnc(C23CC4CC(CC(C4)C2)C3)s1,14.1µM,0,0,0,0
O=C(CSc1n[nH]c(-c2ccccc2)n1)Nc1ccccc1O,50.1µM,0,0,0,-
CCC(c1nnnn1Cc1ccco1)N(CCc1ccccc1)Cc1cc2cc(C)ccc2[nH]c1=O (stereo not given),39.8µM,0,0,0,0
OCc1cc(C(O)CNCCCCCCOCCCCc2ccccc2)ccc1O (stereo not given),35µM!,0,0,0,0
Cc1ccc2nc(SCC(=O)NNC(=O)c3ccccc3)[nH]c2c1,25.1µM,0,0,0,0
CCNC(=S)N/N=C(\C)c1ccco1,35.5µM,0,0,0,0
Cc1cccc(NC(=S)NNC(=O)c2csc(C(C)C)c2)c1,?,0,0,0,0[11.4 µM]
Cc1cc(OCC(=O)Nc2cc(-c3nn4c(C)nnc4s3)ccc2C)ccc1Cl,0,0,0,56µM,0
O=C(Nc1cccc(F)c1)c1ccc2oc(=O)n(Cc3ccccc3)c2c1,0,0,0,0,-
CCOC(=O)c1c(NC(=O)c2cc3nc(-c4ccc(OC)cc4)cc(C(F)(F)F)n3n2)sc(C)c1C,0,0,0,0,-
CCOc1ccc(S(=O)(=O)NCCC(=O)N(C)CC(=O)Nc2ccc(N3CCOCC3)cc2)cc1,35µM,0,0,0,0
CCOC(=O)C1CCN(C(=O)c2c(C)oc3c2C(=O)c2ccccc2C3=O)CC1,50.1µM,0,0,0,0
CCOc1ccc(-c2nc(=S)[nH][nH]2)cc1,1.41µM,0,0,7.08µM,0
SMILES,G9a block,HP1b chromo inh,BAZ2B block,JMJD2A Tudor inh,L3MBTL1 block
Cn1ccc2cc3c(cc21)CCN3C(=O)Nc1cccnc1,9.47µM,0,?,79.4µM,0
Cc1cccc(N2CCN(C(=O)C3CCN(c4ncnc5c4nc4n5CCCCC4)CC3)CC2C)c1 (stereo not given),0,0,35µM,0,-
COc1ccc(NS(=O)(=O)c2ccc(NC(=S)NC(=O)c3cccc(F)c3)cc2)nn1,?,0,?,0,0
Cc1cccc(C(=O)NC(=S)N2CCN(C)CC2)c1,79.4µM,0,0,0,0
CCOC(=O)C1CCCN(C(=O)CSc2ccc(NC(C)=O)cc2)C1 (stereo not given),35.5µM,0,0,0,0
Cc1ccc(CNC(=O)c2ccc3c(c2)N(Cc2cccc(Cl)c2)C(=O)CS3)cc1,0,0,0,0,-
Cn1ccnc1SCC(=O)c1cc2ccccc2o1,39.8µM,0,?,?,0
COc1ccc(OC)c(C(C[N+](=O)[O-])c2c(C)cc3ccccn23)c1 (stereo not given),45µM,?,?,?,-
O=c1c2c3c(sc2nc(NCCO)n1Cc1ccco1)CCCCC3,0,0,0,0,0
